Source: PubChem (Johns Hopkins Ion Channel Center)
A selection: hits, their analogues and other compounds. The true share with any hit is near 3.5%.
Kir21 block: blocks the mouse Kir2.1 inward-rectifier potassium channel | P35561 | B-score at 10 µM | HEK293-Kir2.1, FluxOR thallium flux fluorescence; stronger effect = lower value | 310,000 tested, 0.85% active;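 active = fluorescence ratio B-score at or below minus 3 SD of library scores, with starting-brightness B-score within 2 SD, cut at about -4.2 in these data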;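 also: channel flux triggered by added potassium and thallium sulfate stimulus; B-score of peak minus minimum fluorescence over baseline after thallium stimulus; more negative B-score means stronger Kir2.1 block with less thallium influx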
Target sequence (P35561 whole entry, looked up): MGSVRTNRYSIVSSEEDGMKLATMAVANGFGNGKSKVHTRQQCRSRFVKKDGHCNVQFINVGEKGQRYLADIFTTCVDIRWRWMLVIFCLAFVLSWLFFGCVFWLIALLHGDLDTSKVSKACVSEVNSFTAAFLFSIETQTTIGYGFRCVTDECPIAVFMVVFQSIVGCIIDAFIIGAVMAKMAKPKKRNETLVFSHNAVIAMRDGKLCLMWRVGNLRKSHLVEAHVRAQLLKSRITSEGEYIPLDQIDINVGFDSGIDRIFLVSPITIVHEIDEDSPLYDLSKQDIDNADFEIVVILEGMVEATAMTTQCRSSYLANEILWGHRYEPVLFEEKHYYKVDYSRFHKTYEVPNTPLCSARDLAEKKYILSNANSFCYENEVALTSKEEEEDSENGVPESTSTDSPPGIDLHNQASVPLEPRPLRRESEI
TMEM16A inh: inhibitors of mouse TMEM16A calcium-activated chloride channel; 310,000 tested, 1.2% active; HEK293 TMEM16A/YFP iodide influx fluorescence, ionomycin; normalized B-score (activity score, 25-100; higher = stronger inhibition) at 10 µM; Q8BHY3;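 active = ratio plate-corrected score three or more library SD toward inhibition, starting fluorescence score within five deviations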;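 also: score derived from kinetic fluorescence span divided by baseline fluorescence per well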
KCNK9 inh: blocks the human KCNK9 two-pore domain potassium channel; B-score at 10 µM; AID 488922; HEK293 KCNK9, FluxOR thallium flux fluorescence; stronger effect = lower value; 310,000 tested, 1.2% active;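 active = ratio B-score over 3 SD below the library mean, with starting fluorescence within 5 SD of its mean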;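 also: negative B-score means less thallium flux so channel inhibition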
TMEM16A act: activators or potentiators of mouse TMEM16A chloride channel; AID 623877; B-score at 10 µM; HEK293 TMEM16A/YFP-H148Q/I152L, iodide quench fluorescence; stronger effect = lower value; 340,000 tested, 0.3% active;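 active = fluorescence-ratio B-score plate-corrected deviation score at least 3 library SD below zero, with starting fluorescence score within 5 deviations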;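 also: channel opened by trigger with iodide after compound preincubation; score built on the fluorescence ratio of max minus min over baseline; more negative score means more quench and so TMEM16A activation or potentiation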
KCNK3 block: human KCNK3 channel inhibition, primary screen | B-score at 10 µM | 340,000 tested, 0.84% active | CHO-KCNK3 thallium flux, FluxOR fluorescence; stronger effect = lower value;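 active = B-score under library mean minus 4 SD, starting fluorescence ratio at most library mean plus 5 SD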;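 also: more negative B-score means stronger inhibition of thallium flux through KCNK3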
TMEM16A reconf: re-confirmation of mouse TMEM16A chloride channel inhibitors; shares compounds with TMEM16A inh; HEK293 TMEM16A/YFP-H148Q, iodide quench fluorescence; ionomycin added to raise cell calcium; inhibition, % at 10 µM; 2,300 tested, 39% active;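 active = mean duplicate percent inhibition, scaled so buffer wells are 0 and the reference blocker 100, over three buffer SD above buffer mean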
HEK293 Ca mobil: counter-screen for TMEM16A inhibitors: effect on calcium mobilization. shares compounds with TMEM16A inh. TMEM16A/YFP HEK293, Fluo4 calcium mobilization. calcium response (% of ionomycin), % at 10 µM. 2,300 tested, 2% active;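 active = duplicate-averaged calcium signal over 20% of the ionomycin maximum, relative to buffer baseline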;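 also: each well's signal is peak minus trough fluorescence divided by its pre-addition baseline; 0% = buffer wells and 100% = ionomycin wells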
Parental YFP cnt: counter-screen for TMEM16A inhibitors: effect in parental YFP-HEK293 cells; iodide YFP quench, ionomycin; shares compounds with TMEM16A inh; YFP ratio F(max-min)/F0 at 10 µM; 2,300 tested, under 10 active;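 active = yellow fluorescent protein signal ratio exceeding the buffer control mean by over 5 SD of those controls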;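 also: ratio is mean of duplicate wells from kinetic YFP trace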
ClC-1 inh: blocks the rat ClC-1 voltage-dependent chloride channel; CHO ClC-1-YFP, iodide influx fluorescence quench; iodide control reads 0, buffer control 100; 2,300 tested, under 10 active; ratio percent, % at 10 µM; shares compounds with TMEM16A inh;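 active = duplicate-mean ratio percent above the mean of iodide-only control wells, which defines zero, plus 5 of their SD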;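 also: higher percent means stronger block of ClC-1 iodide influx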
* marks the source's active call; other numbers are inactive results; i = inactive; x = not tested or not shown.

SMILES	Kir21 block	TMEM16A inh	KCNK9 inh	TMEM16A act	KCNK3 block	TMEM16A reconf	HEK293 Ca mobil	Parental YFP cnt	ClC-1 inh
CCCCc1ccc(N/C(N)=N/c2nc(C)cc(C)n2)cc1	-5.21*	100*	i	-5.55*	i	61.5%*	43.0%*	-1.01	-20.5
O=C(O)CCN1C(=O)/C(=C/c2ccc(-c3nc4ccccc4s3)o2)SC1=S	-0.41	i	i	i	i	x	x	x	x
O=C1CSC(=S)N1Cc1cccs1	x	x	x	i	i	x	x	x	x
COc1nnc(-c2ccc(C)c(S(=O)(=O)NCC3CCCO3)c2)c2ccccc12 (stereo not drawn)	1.03	i	i	i	i	x	x	x	x
CCNC(=O)c1cccc(NC(=O)c2cc(C3CC3)nc3c2cnn3C(C)C)c1	x	x	x	i	i	x	x	x	x
COc1cccc(N2CCN(S(=O)(=O)c3cc4c(cc3C)N(C)CCO4)CC2)c1	0.85	i	i	i	i	x	x	x	x
CCCOC(=O)c1ccc(-c2c(C)noc2-c2ccc(OC)cc2O)o1	0.93	100*	i	i	i	i	i	-1.15	-20.5
CCN(CC)c1nc(OCCNC(=O)Nc2ccccc2)nc(N(CC)CC)n1	-5.31*	100*	-7.94*	i	i	19.5%*	i	-1.02	-11.0
CCN(CC)S(=O)(=O)c1ccc(S(=O)(=O)Nc2c(C)nn(C)c2C)cc1	-0.02	25*	i	i	i	29.5%*	i	-0.907	-5.0
c1ccc(C[n+]2cccc3c4ccccc4ccc32)cc1	-0.01	25*	i	i	i	i	i	-1.1	-2.0
O=C(c1ccc(Cl)cc1)C1CCCN(Cc2cnn(-c3ccccc3)c2)C1 (stereo not drawn)	1.4	100*	i	i	i	33.0%*	i	-0.909	-1.5
COc1ccc(-n2cc(C(=O)c3cc4ccccc4oc3=O)c(C(C)=O)n2)cc1	0.14	i	i	i	i	x	x	x	x
O=C(COC(=O)C12CC3CC(CC(C3)C1)C2)Nc1nccs1	0.09	i	i	i	i	x	x	x	x
Cc1cc(Cl)c(S(=O)(=O)N2CCCC2)cc1OCC(=O)NC1CCCCC1	-1.18	100*	i	i	i	22.0%*	i	-0.948	-21.0
CC(=O)c1cccc(NC(=S)NC(=O)c2cccc(Cl)c2)c1	1.08	25*	i	i	i	i	28.0%*	-1.22	-5.5
O=C(NS(=O)(=O)Nc1ccccc1)C1=C(N2CCCC2)COC1=O	x	x	x	i	i	x	x	x	x
CCNC(=O)COc1ccc(/C=C2\COc3ccccc3C2=O)cc1OC	-0.4	i	i	i	i	x	x	x	x
CCOC(=O)c1c(NC(=O)CSc2nnc(Cc3ccccc3)o2)sc(C(C)=O)c1C	0.4	25*	i	i	i	16.5%*	i	-1.25	-21.0
CCOCCCNC(=O)CCN1C(=O)c2ccccc2Sc2ncccc21	1.64	i	i	x	i	x	x	x	x
CCOC(=O)N1CCN(C(=O)c2cc3c(s2)-c2c(C)cccc2OC3)CC1	-0.01	i	i	i	i	x	x	x	x
Cc1cc(N2CCCC2=O)cc(C)c1S(=O)(=O)NCCOc1ccc(C(C)(C)C)cc1	-0.35	25*	i	i	i	i	i	-1.09	-29.0
CCOC(=O)C1CCN(c2ncnc3c2oc2ccccc23)CC1	-1.98	100*	i	i	-9.91*	22.0%*	i	-0.898	-16.0
CN(CC(=O)NCCCc1ccccc1)Cc1ccc(Br)cc1	-2.86	i	i	i	i	x	x	x	x
CCCCn1c(=O)[nH]c(=O)c2c1nc(Cn1ncc(Cl)c(Cl)c1=O)n2CCC	0.06	i	i	i	i	x	x	x	x
COCCCN(C(=S)Nc1cc(Cl)cc(Cl)c1)C(C)c1ccncc1 (stereo not drawn)	-1.19	i	i	i	i	x	x	x	x
SMILES	Kir21 block	TMEM16A inh	KCNK9 inh	TMEM16A act	KCNK3 block	TMEM16A reconf	HEK293 Ca mobil	Parental YFP cnt	ClC-1 inh
COc1ccccc1C1CCN(c2ccc(CO)cc2[N+](=O)[O-])CC1	-0.28	25*	i	i	i	i	i	-1.08	-16.5
COc1ccc(N2CCn3c2nc2c3c(=O)n(CCCc3ccccc3)c(=O)n2C)c(OC)c1	-2.48	100*	i	i	i	22.5%*	i	-1.2	-13.5
Cc1cccc(C(=O)OCC(=O)NC(=O)Cc2ccccc2)c1O	0.11	i	i	i	i	x	x	x	x
CC1CCN(CC(=O)N2c3ccccc3CC2C)CC1 (stereo not drawn)	-2.03	i	i	i	i	x	x	x	x
O=C(NCCCNC(=O)c1ccc(-c2cccc(Cl)c2)o1)c1cnccn1	0.56	i	i	i	i	x	x	x	x
O=C(c1ccc(O)cc1)c1ccc(O)cc1O	1.04	i	i	i	i	x	x	x	x
CC(=O)c1ccc(N(C(=O)CNC(=O)c2ccco2)C(C(=O)NC2CCCC2)c2ccncc2)cc1 (stereo not drawn)	1.95	i	i	i	i	x	x	x	x
CN(Cc1ccccc1)C(=O)COC(=O)c1cc(NS(=O)(=O)c2cccs2)ccc1O	-0.05	25*	i	i	i	i	i	-1.06	-20.5
COc1ccc(-c2noc3c2-c2nc(-c4cccc(C)c4)sc2CC3)cc1	0.04	i	i	i	i	x	x	x	x
O=C(Nc1ccc(Cl)cc1)c1csc(Cc2ccccc2)n1	-0.01	25*	i	i	i	30.5%*	i	-0.873	-4.0
Oc1ccccc1CN(Cc1ccco1)CC(O)COCc1ccc(Cl)cc1 (stereo not drawn)	-0.85	i	i	i	i	x	x	x	x
Cc1nn(-c2ccccc2)c(Cl)c1C(=O)Nc1nnc(C2CCCC2)s1	0.57	25*	i	i	i	i	i	-1.13	-16.5
NC(=O)CSc1nnc(Cn2c(=O)sc3ccccc32)n1-c1cccc(Cl)c1	1.51	25*	i	i	i	i	i	-1.26	-5.5
CCN(CC)S(=O)(=O)c1ccc(NC(=O)Nc2cccc(C(F)(F)F)c2)cc1	-0.03	100*	i	i	i	43.5%*	i	-1.25	-9.5
O=C1c2ccccc2C(O)(c2ncc[nH]2)N1CCc1ccccc1 (stereo not drawn)	-0.31	i	i	i	i	x	x	x	x
CC1(C)C(=O)Nc2ccccc2N1C(=O)COc1ccc(C#N)cc1	x	x	x	i	i	x	x	x	x
O=S(=O)(c1ccccc1Cl)N1CCCC1c1nc(-c2ccccc2Cl)no1 (stereo not drawn)	-0.19	100*	i	i	i	17.5%*	i	-1.1	-14.5
